# Experimental data taken from PubChem BioAssay (Tox21).
# Inconclusive results are not listed. A number with no mark means an inactive call. Active and inactive are the calls of the source. The call rests on the fitted dose curve; in most records, active means well fitted curve in the direction sought with a large enough effect in the repeat runs; inconclusive means weak or mixed curves; inactive means no such curve, though single readings can be large; an effect the other way counts as inactive or inconclusive.
# Target: Nuclear receptor subfamily 1 group I member 2 (Rattus norvegicus) (UniProt Q9R1A7)
# Assay: Rat pregnane X receptor (rPXR) activation by small molecules, qHTS assay (AID 1346983); further: nearly all actives have a fitted effect of over 20% in size
# Settings: rPXR luciferase reporter cells, One-Glo luminescence, 24 h; max activation: active compounds read high
# Summary of the method: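 Cell-based rPXR luciferase reporter assay, 2,000 cells per well, rested 5hr at 37 C before compound addition in DMSO, then 24 hr at 37 C. One-Glo reagent was added and luminescence read after 30 min at room temperature.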
# On the % scale 0 is the no-effect control and ±100 the full control effect; potency means the concentration at half of the fitted maximal effect.
# Chain of Nuclear receptor subfamily 1 group I member 2 (Rattus norvegicus) (Q9R1A7 whole entry, looked up): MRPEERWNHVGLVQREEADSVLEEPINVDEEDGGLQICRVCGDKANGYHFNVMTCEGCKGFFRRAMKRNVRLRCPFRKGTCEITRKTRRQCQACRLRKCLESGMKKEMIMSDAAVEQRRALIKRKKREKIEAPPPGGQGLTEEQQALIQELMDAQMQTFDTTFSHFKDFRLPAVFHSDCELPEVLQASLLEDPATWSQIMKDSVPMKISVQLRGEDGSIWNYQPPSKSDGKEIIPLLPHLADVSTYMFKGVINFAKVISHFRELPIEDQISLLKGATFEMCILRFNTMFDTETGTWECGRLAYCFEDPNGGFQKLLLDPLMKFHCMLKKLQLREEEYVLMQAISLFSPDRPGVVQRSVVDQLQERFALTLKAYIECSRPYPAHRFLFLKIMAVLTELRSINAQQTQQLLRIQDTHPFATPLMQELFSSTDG
SMILES,max activation [%],Potency
CNCC[C@H](Oc1cccc2ccccc12)c1cccs1,-8.93,
CCCCCCCCCCCCCCNCCO,11.2,
COC(=O)C1=C(C)NC(C)=C(C(=O)OCCCN2CCC(c3ccccc3)(c3ccccc3)CC2)C1c1cccc([N+](=O)[O-])c1 (centres undefined),,5.01 µM (active)
COc1cc(C=C2CCC/C(=C\c3ccc(O)c(OC)c3)C2=O)ccc1O,-7.88,
Cc1c(C)n(Cc2ccccc2)c2ccc(C(=O)OCCN(C)C)cc12,1.71,
CCOC(=O)C1=C(C)NC(C)=C(C(=O)OCC)C1c1ccccc1/C=C/C(=O)OC(C)(C)C,,3.55 µM (active)
CC(NCCC(c1ccccc1)c1ccccc1)c1ccccc1 (centres undefined),-19.7,
CCCCCCCCCCOCC(O)CN (centres undefined),-17.7,

# Target: Nuclear receptor subfamily 1 group I member 2 (Homo sapiens) (UniProt O75469)
# Assay: CYP3A4 induction through human pregnane X receptor (PXR) by small molecules, qHTS assay (AID 1346984); further: nearly all actives have a fitted effect of over 40% in size
# Settings: DPX-2 HepG2 PXR, CYP3A4-luciferin luminescence, 24 h; series mostly up to 46.1 µM; activation: at the top concentration
# Summary of the method: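 DPX-2 cells (HepG2 co-transfected with PXR and CYP3A4 promoter-luciferase) treated with compounds 24 h at 37C; luciferin-IPA CYP3A4 substrate 3uM final added for 3 h, then One-Glo; luminescence read. qHTS format.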
SMILES,Potency,activation [%]
CN1CCN(C2Cc3ccccc3Sc3ccc(Cl)cc32)CC1 (centres undefined),31.6 µM (active),
CCCCCCCCCCCCCCNCCO,,-3.06
COc1cc(C=C2CCC/C(=C\c3ccc(O)c(OC)c3)C2=O)ccc1O,,-47.3
Cc1c(C)n(Cc2ccccc2)c2ccc(C(=O)OCCN(C)C)cc12,3.98 µM (active),
CCOC(=O)C1=C(C)NC(C)=C(C(=O)OCC)C1c1ccccc1/C=C/C(=O)OC(C)(C)C,,-41.6

# Target: Cytochrome P450 2D6 (Homo sapiens) (UniProt P10635)
# Assay: Cytochrome P450 Family 2 Subfamily D Member 6 (CYP2D6) small molecule antagonists: luciferase reporter qHTS assay (AID 1671196); further: nearly all actives have a fitted effect of over 50% in size
# Settings: P450-Glo CYP2D6 enzyme assay, luciferin luminescence, 1 h; series mostly up to 115 µM; activity change, negative = inhibition: at the top concentration
# Summary of the method: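 CYP2D6 enzyme–substrate mix was held with compound for 10 min at room temperature, then NADPH regeneration solution was added and the reaction ran 1 h at room temperature. Luciferin product was detected by luminescence after 20 min with detection reagent.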
# Chain of Cytochrome P450 2D6 (Homo sapiens) (P10635 whole entry, looked up): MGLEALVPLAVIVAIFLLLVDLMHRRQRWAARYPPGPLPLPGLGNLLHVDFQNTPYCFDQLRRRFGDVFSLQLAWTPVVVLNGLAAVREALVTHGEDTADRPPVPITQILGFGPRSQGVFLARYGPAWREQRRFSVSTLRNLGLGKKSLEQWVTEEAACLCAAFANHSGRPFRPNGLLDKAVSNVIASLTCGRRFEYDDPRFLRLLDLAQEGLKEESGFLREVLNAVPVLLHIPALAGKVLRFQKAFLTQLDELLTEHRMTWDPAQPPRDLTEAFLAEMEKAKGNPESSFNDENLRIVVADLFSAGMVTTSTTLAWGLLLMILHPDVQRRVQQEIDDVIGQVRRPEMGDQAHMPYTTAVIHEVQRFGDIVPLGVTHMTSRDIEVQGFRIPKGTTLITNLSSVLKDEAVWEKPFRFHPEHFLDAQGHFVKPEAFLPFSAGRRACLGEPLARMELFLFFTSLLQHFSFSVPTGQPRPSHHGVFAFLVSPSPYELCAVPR
SMILES,Potency,"activity change, negative = inhibition"
CC(C)c1cccc(C(C)C)c1N1C(=O)c2ccc(O)cc2C1=O,31.7 µM (active),
CCCCCCCC/C=C/CCCOC(C)=O,,-6.72%
CCOC(=O)CC(C)O (centres undefined),,0.513%
CCc1ccc(O)c(C(C)(C)C)c1,,-20.9%
CN1CCN(C2Cc3ccccc3Sc3ccc(Cl)cc32)CC1 (centres undefined),0.347 µM (active),
CCCCCCCC(OC)OC,,-1.21% [at 53 µM]
CCCCCCCCCCCCCCNCCO,3.09 µM (active),
COc1ccc(C#N)cc1,,-14.2%
CCN=C1C=CC(=C(c2ccc(N(CC)CC)cc2)c2ccc(N(CC)CC)cc2)c2ccccc21,12.6 µM (active),
Cc1oc(-c2ccccc2)nc1CCOc1ccc(C[C@H](Nc2ccccc2C(=O)c2ccccc2)C(=O)O)cc1,,-10.6%
CC(=O)C=O,,-2.09%
COc1ccc(-n2nc(CCC(=O)N(C)O)cc2-c2ccc(Cl)cc2)cc1,15.5 µM (active),
C/C=C/C(=O)Oc1c(CCCCCC(C)C)cc([N+](=O)[O-])cc1[N+](=O)[O-],,-24.6%
O=C(O)CC(=O)O,71.2 µM (active),
Cc1cccc(C)n1,,0.0672%
CCCCOC(=O)C(C)CC (centres undefined),,-3.61%
CC(NCCC(c1ccccc1)c1ccccc1)c1ccccc1 (centres undefined),0.219 µM (active),
C/C=C/c1ccc(OC)c(OC)c1,,-1.39%
CCCCCCCCCCOCC(O)CN (centres undefined),6.92 µM (active),
CCCCCCCOC(=O)c1ccc(O)cc1,71 µM (active),
CC(C(O)c1ccccc1)N(C)CCOC(c1ccccc1)c1ccccc1 (centres undefined),0.174 µM (active),
